ChEMBL document CHEMBL2218924, “A broad activity screen in support of a chemogenomic map for kinase signalling research and drug discovery” (Biochem J, 2013)

Key:
[1] = biological target: T1, Dual specificity tyrosine-phosphorylation-regulated kinase 2 (Homo sapiens) (UniProt Q92630); details: at 1 µM
T1 sequence (whole entry): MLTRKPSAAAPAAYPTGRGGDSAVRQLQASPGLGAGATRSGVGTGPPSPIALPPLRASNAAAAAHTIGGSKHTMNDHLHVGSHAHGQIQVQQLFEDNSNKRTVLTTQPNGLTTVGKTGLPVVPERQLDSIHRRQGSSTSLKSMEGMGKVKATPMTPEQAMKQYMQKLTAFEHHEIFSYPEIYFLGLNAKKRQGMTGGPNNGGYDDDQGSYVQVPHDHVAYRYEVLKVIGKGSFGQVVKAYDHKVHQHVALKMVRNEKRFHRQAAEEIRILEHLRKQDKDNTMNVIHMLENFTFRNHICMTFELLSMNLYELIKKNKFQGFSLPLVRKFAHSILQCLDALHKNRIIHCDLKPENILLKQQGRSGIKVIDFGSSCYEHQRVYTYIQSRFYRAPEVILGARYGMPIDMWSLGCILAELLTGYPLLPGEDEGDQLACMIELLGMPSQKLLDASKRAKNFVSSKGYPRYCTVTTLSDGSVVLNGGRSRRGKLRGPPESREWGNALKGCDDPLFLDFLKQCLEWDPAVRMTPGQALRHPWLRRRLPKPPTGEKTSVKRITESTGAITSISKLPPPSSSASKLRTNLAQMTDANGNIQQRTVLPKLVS

[2] = biological target: T1, Dual specificity tyrosine-phosphorylation-regulated kinase 2 (Homo sapiens); details: at 10 µM
[3] = biological target: T2, Ephrin type-A receptor 1 (Homo sapiens) (UniProt P21709); details: at 1 µM
T2 sequence (whole entry): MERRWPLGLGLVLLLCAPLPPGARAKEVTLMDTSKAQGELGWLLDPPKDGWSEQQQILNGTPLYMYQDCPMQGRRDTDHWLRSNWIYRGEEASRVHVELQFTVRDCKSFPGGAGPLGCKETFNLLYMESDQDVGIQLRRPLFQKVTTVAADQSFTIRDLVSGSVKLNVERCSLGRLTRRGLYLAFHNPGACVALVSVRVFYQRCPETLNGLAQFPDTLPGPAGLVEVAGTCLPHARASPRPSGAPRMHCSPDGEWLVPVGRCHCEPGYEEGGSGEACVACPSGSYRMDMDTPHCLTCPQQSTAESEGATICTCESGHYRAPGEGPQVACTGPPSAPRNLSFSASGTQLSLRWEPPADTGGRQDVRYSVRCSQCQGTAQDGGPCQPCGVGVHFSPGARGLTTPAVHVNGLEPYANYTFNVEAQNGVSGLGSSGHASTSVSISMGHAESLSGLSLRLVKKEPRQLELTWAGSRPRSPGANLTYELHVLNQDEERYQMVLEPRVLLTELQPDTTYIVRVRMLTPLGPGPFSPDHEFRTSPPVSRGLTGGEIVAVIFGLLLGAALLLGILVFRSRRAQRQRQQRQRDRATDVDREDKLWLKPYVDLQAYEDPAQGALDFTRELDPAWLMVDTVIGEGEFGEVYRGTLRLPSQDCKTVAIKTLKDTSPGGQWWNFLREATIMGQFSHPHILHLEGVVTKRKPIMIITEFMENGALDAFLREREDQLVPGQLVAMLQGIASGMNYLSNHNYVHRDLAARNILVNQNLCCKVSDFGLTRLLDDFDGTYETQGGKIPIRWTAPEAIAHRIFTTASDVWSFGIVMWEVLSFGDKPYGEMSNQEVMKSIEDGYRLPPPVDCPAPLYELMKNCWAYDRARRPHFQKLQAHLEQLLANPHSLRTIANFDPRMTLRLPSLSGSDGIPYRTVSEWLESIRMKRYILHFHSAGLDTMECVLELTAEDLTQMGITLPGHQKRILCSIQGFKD

[4] = biological target: T2, Ephrin type-A receptor 1 (Homo sapiens); details: at 10 µM
[5] = biological target: Ephrin type-A receptor 2 (Homo sapiens) (UniProt P29317); details: at 1 µM
[6] = biological target: Ephrin type-A receptor 2 (Homo sapiens) (UniProt P29317); details: at 10 µM
[7] = biological target: T3, Ephrin type-A receptor 3 (Homo sapiens) (UniProt P29320); details: at 1 µM
T3 sequence (whole entry): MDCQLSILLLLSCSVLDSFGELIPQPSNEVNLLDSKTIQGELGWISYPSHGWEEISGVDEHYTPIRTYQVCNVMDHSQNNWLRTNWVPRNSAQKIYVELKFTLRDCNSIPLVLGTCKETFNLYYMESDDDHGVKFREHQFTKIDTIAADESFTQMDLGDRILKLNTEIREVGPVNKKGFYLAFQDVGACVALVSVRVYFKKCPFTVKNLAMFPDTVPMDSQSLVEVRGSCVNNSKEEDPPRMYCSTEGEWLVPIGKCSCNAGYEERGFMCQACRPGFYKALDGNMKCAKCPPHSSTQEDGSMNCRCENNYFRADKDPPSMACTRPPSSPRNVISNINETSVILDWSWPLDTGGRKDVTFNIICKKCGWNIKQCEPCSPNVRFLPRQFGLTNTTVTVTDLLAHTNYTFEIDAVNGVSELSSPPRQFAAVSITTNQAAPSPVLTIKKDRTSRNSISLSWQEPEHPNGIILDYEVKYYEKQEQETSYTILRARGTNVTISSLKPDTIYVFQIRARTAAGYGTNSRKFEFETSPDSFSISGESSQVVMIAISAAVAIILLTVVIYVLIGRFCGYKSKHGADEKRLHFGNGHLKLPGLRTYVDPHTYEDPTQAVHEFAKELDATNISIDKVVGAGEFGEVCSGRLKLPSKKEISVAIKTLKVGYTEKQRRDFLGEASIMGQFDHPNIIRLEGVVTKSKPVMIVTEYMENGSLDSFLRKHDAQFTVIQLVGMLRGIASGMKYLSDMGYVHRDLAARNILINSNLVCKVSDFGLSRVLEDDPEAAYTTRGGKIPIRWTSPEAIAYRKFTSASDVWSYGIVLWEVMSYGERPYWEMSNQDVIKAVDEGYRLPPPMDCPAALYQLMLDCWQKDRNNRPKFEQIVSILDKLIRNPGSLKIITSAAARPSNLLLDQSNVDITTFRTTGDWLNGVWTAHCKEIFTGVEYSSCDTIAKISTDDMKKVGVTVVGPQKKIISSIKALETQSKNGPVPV

[8] = biological target: T3, Ephrin type-A receptor 3 (Homo sapiens); details: at 10 µM
[9] = biological target: Ephrin type-A receptor 5 (Homo sapiens) (UniProt P54756); details: at 10 µM
[10] = biological target: Ephrin type-A receptor 7 (Homo sapiens) (UniProt Q15375); details: at 10 µM
[11] = biological target: T4, Ephrin type-A receptor 8 (Homo sapiens) (UniProt P29322); details: at 1 µM
T4 sequence (whole entry): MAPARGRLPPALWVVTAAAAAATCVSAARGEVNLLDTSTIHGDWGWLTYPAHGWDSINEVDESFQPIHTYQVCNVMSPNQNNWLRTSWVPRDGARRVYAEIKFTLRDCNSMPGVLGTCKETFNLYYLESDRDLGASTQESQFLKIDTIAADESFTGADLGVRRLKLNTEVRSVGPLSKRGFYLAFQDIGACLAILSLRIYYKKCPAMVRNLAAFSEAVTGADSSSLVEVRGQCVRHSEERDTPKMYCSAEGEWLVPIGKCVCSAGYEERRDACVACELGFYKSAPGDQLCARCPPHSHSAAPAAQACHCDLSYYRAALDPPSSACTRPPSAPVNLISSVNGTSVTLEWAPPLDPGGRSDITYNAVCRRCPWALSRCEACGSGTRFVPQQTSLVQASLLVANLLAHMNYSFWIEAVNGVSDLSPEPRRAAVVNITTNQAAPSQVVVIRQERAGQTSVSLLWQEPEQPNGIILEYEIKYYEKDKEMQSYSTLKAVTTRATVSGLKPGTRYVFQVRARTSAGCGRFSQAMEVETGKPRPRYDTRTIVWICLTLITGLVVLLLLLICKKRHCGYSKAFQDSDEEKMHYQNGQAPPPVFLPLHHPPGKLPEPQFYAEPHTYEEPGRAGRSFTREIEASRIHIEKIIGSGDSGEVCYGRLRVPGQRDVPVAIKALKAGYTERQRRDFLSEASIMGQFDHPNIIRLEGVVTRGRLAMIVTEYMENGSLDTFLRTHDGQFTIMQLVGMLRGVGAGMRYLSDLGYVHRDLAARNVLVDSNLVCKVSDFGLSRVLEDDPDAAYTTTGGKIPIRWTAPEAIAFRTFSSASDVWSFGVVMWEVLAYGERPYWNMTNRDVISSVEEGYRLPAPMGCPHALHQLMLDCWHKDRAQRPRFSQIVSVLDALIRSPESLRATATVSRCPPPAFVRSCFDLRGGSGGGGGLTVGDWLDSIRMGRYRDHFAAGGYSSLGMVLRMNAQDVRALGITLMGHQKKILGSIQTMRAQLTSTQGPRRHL

[12] = biological target: T4, Ephrin type-A receptor 8 (Homo sapiens); details: at 10 µM
[13] = biological target: T5, Ephrin type-B receptor 1 (Homo sapiens) (UniProt P54762); details: at 1 µM
T5 sequence (whole entry): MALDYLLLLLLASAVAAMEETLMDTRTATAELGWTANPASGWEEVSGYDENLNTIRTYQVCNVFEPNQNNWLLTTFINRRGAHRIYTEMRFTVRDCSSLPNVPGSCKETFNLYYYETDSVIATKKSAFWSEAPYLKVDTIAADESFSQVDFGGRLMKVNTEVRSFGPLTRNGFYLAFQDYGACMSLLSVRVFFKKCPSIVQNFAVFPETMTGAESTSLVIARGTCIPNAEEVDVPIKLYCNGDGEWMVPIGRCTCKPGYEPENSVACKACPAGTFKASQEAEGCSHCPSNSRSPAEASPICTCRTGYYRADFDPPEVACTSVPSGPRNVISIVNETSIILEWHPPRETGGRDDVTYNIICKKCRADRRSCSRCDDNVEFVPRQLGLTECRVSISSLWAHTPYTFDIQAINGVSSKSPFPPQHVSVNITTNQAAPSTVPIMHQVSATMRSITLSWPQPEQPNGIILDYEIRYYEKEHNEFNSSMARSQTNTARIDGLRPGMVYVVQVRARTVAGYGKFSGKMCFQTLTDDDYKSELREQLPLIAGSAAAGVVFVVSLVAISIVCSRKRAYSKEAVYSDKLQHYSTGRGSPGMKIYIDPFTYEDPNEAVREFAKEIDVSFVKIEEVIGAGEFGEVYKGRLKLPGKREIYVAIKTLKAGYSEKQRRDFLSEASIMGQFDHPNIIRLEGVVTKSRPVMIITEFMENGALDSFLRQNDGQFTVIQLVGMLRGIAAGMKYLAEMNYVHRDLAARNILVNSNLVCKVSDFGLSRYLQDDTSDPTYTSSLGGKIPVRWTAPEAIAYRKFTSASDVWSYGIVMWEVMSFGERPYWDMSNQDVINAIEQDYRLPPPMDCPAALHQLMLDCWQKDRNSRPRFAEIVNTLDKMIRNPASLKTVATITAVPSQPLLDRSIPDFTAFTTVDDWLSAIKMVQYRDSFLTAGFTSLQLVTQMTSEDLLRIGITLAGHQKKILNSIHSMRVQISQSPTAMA

[14] = biological target: T6, Serine/threonine-protein kinase 17A (Homo sapiens) (UniProt Q9UEE5); details: at 10 µM
T6 sequence (whole entry): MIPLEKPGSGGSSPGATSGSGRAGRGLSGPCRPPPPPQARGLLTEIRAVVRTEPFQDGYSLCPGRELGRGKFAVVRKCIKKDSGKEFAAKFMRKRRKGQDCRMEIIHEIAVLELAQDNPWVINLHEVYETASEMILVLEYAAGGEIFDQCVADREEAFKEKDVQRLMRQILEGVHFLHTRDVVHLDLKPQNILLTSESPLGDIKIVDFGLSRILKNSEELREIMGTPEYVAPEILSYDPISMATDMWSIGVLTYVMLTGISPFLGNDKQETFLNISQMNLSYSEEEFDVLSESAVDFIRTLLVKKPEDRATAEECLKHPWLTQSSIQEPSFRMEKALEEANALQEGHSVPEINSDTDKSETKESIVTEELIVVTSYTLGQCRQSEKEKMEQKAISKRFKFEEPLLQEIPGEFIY

[15] = biological target: Ephrin type-A receptor 4 (Homo sapiens) (UniProt P54764); details: at 1 µM
[16] = biological target: Ephrin type-A receptor 4 (Homo sapiens) (UniProt P54764); details: at 10 µM
[17] = biological target: Ephrin type-A receptor 5 (Homo sapiens) (UniProt P54756); details: at 1 µM
[18] = biological target: Ephrin type-A receptor 7 (Homo sapiens) (UniProt Q15375); details: at 1 µM

Chain of Ephrin type-A receptor 5 (Homo sapiens) (P54756 whole entry): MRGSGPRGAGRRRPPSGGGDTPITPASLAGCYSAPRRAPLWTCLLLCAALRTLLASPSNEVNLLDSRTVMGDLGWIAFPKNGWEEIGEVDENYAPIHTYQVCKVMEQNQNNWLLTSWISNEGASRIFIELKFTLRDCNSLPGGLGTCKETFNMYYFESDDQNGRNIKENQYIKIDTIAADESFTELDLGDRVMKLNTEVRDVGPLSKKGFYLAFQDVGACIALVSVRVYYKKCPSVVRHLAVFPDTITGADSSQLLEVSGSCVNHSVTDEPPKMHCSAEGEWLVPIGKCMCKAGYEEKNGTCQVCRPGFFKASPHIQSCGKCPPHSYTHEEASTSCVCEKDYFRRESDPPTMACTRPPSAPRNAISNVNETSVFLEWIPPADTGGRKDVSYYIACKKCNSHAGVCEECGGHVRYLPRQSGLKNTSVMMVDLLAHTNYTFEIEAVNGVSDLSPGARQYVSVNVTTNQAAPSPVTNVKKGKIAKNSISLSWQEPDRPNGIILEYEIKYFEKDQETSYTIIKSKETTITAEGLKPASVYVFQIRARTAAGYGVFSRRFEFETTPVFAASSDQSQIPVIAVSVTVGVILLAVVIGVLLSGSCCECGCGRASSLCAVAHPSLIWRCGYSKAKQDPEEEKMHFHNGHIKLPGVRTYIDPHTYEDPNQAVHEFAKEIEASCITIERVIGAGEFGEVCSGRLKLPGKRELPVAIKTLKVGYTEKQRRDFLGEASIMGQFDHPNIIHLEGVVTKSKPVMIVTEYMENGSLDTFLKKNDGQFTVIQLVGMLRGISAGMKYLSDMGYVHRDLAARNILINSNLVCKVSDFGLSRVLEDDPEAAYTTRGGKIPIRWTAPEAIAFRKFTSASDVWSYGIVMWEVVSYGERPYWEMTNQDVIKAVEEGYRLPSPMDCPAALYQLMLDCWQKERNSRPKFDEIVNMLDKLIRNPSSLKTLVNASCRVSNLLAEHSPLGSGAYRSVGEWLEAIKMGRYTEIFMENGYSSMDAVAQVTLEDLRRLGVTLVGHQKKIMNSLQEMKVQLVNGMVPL
Chain of Ephrin type-A receptor 2 (Homo sapiens) (P29317 whole entry): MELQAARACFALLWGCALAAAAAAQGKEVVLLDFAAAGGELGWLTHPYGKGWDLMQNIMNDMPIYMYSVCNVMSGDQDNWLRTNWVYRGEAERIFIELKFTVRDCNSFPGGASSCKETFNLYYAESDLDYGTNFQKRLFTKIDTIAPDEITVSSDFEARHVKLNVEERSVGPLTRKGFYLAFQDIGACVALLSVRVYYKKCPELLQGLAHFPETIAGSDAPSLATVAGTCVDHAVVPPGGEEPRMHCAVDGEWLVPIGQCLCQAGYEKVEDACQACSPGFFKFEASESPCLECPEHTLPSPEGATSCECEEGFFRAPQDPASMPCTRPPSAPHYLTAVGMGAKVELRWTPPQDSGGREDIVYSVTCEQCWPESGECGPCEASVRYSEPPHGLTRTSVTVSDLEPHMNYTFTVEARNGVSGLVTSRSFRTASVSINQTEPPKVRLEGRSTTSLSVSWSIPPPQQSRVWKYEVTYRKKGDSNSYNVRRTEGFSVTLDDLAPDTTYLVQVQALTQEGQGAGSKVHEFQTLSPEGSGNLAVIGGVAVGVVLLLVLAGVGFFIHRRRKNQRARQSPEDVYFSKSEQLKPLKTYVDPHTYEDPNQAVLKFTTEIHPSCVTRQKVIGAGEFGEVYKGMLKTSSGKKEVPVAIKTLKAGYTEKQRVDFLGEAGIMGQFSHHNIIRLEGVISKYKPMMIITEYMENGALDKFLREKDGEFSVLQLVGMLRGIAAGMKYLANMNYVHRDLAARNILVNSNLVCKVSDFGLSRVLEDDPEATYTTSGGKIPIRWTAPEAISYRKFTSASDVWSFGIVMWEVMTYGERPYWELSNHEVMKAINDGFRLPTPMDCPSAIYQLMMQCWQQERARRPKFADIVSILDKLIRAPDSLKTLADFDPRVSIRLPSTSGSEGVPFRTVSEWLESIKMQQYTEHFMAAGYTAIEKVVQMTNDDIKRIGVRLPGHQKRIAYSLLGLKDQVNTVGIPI
Chain of Ephrin type-A receptor 7 (Homo sapiens) (Q15375 28-998 limits assumed): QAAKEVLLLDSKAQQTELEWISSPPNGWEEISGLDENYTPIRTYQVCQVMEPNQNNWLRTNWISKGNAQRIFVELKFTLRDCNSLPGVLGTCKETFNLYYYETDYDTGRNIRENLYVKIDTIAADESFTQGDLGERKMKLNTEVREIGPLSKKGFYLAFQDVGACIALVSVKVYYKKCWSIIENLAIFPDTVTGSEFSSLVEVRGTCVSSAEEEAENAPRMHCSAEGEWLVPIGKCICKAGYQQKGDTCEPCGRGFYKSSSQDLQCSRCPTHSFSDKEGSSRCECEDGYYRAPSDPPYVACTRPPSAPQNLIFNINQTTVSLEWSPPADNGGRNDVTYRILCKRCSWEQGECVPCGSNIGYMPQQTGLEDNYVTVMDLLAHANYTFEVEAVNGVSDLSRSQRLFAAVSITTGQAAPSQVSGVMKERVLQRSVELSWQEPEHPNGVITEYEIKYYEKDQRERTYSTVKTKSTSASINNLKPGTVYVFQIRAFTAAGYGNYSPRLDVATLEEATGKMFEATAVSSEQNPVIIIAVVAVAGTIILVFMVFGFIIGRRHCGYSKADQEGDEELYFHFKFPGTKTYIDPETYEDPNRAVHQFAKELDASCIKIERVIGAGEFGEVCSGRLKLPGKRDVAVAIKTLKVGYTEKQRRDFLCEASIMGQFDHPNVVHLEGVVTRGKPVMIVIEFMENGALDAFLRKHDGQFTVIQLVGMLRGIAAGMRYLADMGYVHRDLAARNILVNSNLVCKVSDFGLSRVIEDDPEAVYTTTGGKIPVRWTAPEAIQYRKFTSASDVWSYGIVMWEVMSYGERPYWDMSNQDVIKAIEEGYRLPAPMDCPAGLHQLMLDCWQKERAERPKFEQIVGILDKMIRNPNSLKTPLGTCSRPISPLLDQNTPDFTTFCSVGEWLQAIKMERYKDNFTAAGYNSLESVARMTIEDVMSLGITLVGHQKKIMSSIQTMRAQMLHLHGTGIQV
Chain of Ephrin type-A receptor 4 (Homo sapiens) (P54764 whole entry): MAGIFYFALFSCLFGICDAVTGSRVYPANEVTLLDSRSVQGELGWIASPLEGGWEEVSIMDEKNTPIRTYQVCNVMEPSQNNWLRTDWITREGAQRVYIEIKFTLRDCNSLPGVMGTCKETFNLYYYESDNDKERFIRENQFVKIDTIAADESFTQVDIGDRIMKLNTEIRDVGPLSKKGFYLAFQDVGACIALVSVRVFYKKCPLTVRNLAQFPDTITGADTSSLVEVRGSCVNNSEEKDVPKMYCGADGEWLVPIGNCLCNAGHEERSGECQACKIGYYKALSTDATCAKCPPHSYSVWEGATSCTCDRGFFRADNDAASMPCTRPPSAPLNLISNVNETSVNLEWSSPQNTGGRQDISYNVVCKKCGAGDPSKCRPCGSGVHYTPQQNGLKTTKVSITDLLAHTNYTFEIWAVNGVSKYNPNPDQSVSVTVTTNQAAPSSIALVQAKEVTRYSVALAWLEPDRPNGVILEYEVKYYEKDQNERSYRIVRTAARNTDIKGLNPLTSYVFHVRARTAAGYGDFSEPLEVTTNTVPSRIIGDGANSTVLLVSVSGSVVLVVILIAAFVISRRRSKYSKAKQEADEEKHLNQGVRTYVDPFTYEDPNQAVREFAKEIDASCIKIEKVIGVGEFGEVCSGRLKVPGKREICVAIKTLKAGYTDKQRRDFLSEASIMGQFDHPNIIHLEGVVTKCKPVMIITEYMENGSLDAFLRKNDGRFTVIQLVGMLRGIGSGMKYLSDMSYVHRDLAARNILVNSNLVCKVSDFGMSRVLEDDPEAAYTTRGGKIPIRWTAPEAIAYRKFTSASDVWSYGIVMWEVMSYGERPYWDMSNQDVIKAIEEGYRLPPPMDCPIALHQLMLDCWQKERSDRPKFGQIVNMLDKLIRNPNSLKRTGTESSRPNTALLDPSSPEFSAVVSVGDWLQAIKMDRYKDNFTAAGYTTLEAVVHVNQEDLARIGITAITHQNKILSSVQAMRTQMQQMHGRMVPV

| Structure (SMILES) | residual activity [1] | residual activity [2] | residual activity [3] | residual activity [4] | residual activity [5] | residual activity [6] | residual activity [7] | residual activity [8] | residual activity [9] | residual activity [10] | residual activity [11] | residual activity [12] | residual activity [13] | residual activity [14] | residual activity [15] | residual activity [16] | residual activity [17] | residual activity [18] |
| --- | --- | --- | --- | --- | --- | --- | --- | --- | --- | --- | --- | --- | --- | --- | --- | --- | --- | --- |
| Cc1cncc2cccc(S(=O)(=O)N3CCCN(C(=O)CN)C[C@H]3C)c12 | 91% | 94% | 54% | 7% | 92% | 56% | 96% | 50% | 83% | 66% | 98% | 85% | 75% | – | – | – | – | – |
| O=C1Nc2ccc(Br)cc2/C1=C\c1cc2c([nH]1)CCCC2 | 97% | 99% | – | 105% | 112% | 97% | 108% | – | – | – | – | 101% | 101% | 40% | 106% | 103% | 110% | – |
| COc1cc2ncc(-c3ccccc3)nc2cc1OC | 93% | 99% | 90% | 94% | – | 93% | – | – | – | 94% | – | – | – | – | – | – | – | – |
| COc1ccc(S(=O)(=O)N(CCO)c2ccccc2CN(C)C/C=C/c2ccc(Cl)cc2)cc1 | 100% | 91% | 97% | 76% | 96% | 86% | 97% | 83% | 112% | 96% | 98% | 88% | 103% | 87% | 103% | 97% | 124% | 96% |
| c1ccc(-c2n[nH]c3c2oc2ccccc23)cc1 | 83% | 71% | 98% | 99% | – | – | – | – | – | 78% | – | – | 99% | 5% | – | – | – | 96% |
